Experimental findings from PubChem BioAssay are described below.

A short description of the first assay: viability loss with induced miR-34 in A549 – imaging, A549 dox-inducible miR-34, nuclei and caspase counts, primary screen (AID 1347080). Further: test concentration not given here. The conditions noted are these: A549 miR-34 inducible, Hoechst nuclei count, 48 h; measured here: relative caspase fold change +Dox/-Dox.
For `CCCCCCCCCCCCCCCCCCCCCC(=O)NCCO`, the fold change came out at 0.641.

Take `C[C@H](N)C(=O)CCCCCC(=O)O`: the fold change came to 0.642.

As for `CCCCCCCCCCCC(=O)NC[C@]1(C)CCC[C@]2(C)c3ccc(C(C)C)cc3CC[C@@H]12`, the fold change came out at 1.59.

As for `CCCCCCCC/C=C\CCCCCCCC(=O)OCC(O)COP(=O)(O)O` (stereo not drawn), the fold change stood at 0.696.

Turning to `C/C=C/C[C@@H](C)[C@@H](O)[C@H]1C(=O)N[C@@H](CC)C(=O)N(C)CC(=O)N(C)[C@@H](CC(C)C)C(=O)N[C@@H](C(C)C)C(=O)N(C)[C@@H](CC(C)C)C(=O)N[C@@H](C)C(=O)NC(C)C(=O)N(C)[C@@H](CC(C)C)C(=O)N(C)[C@@H](CC(C)C)C(=O)N(C)[C@@H](C(C)C)C(=O)N1C` (stereo partly drawn), the fold change amounted to 1.6.

In the case of `NCc1cccc2ccncc12`, the fold change came out at 0.524.

As to `CCCCC[C@](C)(O)/C=C/[C@H]1[C@H](O)CC(=O)[C@@H]1CCCCCCC(=O)O`, the fold change was found to be 1.58.

For the molecule `O=C(O)CCCCCCC1C(=O)N(Cc2ccccc2)C(=O)N1NCC(O)C1CCCCC1` (stereo not drawn), the fold change worked out at 2.25.

As for `O=C1O/C(=C/Br)CC[C@@H]1c1cccc2ccccc12`, the fold change is 0.986.

Consider `O=C(O)CCC/C=C\C[C@@H]1[C@@H](/C=C/[C@H](O)CCc2ccccc2)[C@H](O)C[C@@H]1O`, for which the fold change is 1.56.

As to `CCCCC/C=C\C/C=C\C/C=C\C/C=C\CCCC(=O)OCC`, the fold change came out at 0.655.

Regarding `CCCCCCC(=O)SC[C@H](COP(=O)([O-])OCC[N+](C)(C)C)SC(=O)CCCCCC`, the fold change was found to be 0.72.

Take `CC(C)OC(=O)CCC/C=C\C[C@@H]1[C@@H](/C=C/[C@@H](O)CCc2ccccc2)[C@H](O)C[C@@H]1O`: the fold change worked out at 1.39.

With `CC[C@@H]1/C=C(\C)C[C@H](C)C[C@H](OC)[C@H]2O[C@@](O)(C(=O)C(=O)N3CCCC[C@H]3C(=O)O[C@H](/C(C)=C/[C@@H]3CC[C@@H](O)[C@H](OC)C3)[C@H](C)[C@@H](O)CC1=O)[C@H](C)C[C@@H]2OC`, the fold change was determined as 1.28.

With `CCCCC[C@@H](O)/C=C/[C@H]1[C@H](O)CC(=O)[C@@H]1C/C=C\CCCC(=O)O`, the fold change worked out at 1.57.

On to `CC(=O)OCOC(c1ccc2ccccc2c1)P(=O)(OCOC(C)=O)OCOC(C)=O` (stereo not drawn), for which the fold change worked out at 0.941.

In the case of `CCCCC[C@H](O)/C=C/[C@H]1[C@H](O)CC(=O)[C@@H]1CC(=O)CCCCC(=O)O`, the fold change is 1.25.

`O=C(O)CCCCCC[C@@H]1[C@@H](CC[C@@H](O)CCc2cccc(C(F)(F)F)c2)[C@H](O)C[C@@H]1O`: the fold change came to 1.38.

Regarding `CCCCCCCCCCCCCCCCOC[C@H](COP(=O)([O-])OCC[N+](C)(C)C)OC(=O)CCC`, the fold change worked out at 0.912.

In the case of `CCCCCCCCCCCCC/C=C/[C@@H](O)[C@H](CO)NC(=O)CCCCC`, the fold change came out at 0.834.

With `CCCCC[C@H](O)/C=C/[C@@H]1[C@H](C/C=C\CCCC(=O)NCCO)[C@@H](O)C[C@H]1O`, the fold change is 0.881.

Consider `CCCCCCCCCCCCCCCCCCCCCCCCC(=O)OC`, for which the fold change is 0.88.

`CC#CCC(C)[C@H](O)/C=C/[C@@H]1[C@H]2C/C(=C\CCCC(=O)O)C[C@H]2C[C@H]1O` (stereo partly drawn): the fold change came out at 1.12.

For the molecule `CCCCC/C=C\C/C=C\C/C=C\CCCCCCC(=O)OC`, the fold change turned out to be 0.903.

`CCCCCCCCCCCCCCCCSC[C@H](COP(=O)([O-])OCC[N+](C)(C)C)NC(=O)CCCCCCCCCCCCCCC`: the fold change stood at 0.778.

As for `O=C(O)CCCCCC[C@H]1C(=O)NC(=O)N1CCC(O)C1CCCCC1` (stereo partly drawn), the fold change was found to be 1.38.

Turning to `CCCC[C@H](C)C[C@H](O)/C=C/[C@H]1[C@H](O)CC(=O)[C@@H]1CCCCC(CC(=O)O)OC` (stereo partly drawn), the fold change was 0.824.

For `CC(C)CCC[C@@H](C)[C@H]1CC[C@H]2[C@@H]3CC(=O)[C@@]4(O)C[C@@H](O)CC[C@]4(C)[C@H]3CC[C@]12C`, the fold change came out at 2.89.

As for `CC(C)CCCC(C)NC(C)C` (stereo not drawn), the fold change was found to be 0.874.

Regarding `CCCCCCCC/C=C\CCCCCCCCCCCCCC(=O)N[C@@H](CO)[C@H](O)/C=C/CCCCCCCCCCCCC`, the fold change is 0.823.

Consider `CCCCC[C@@](C)(O)/C=C/[C@H]1[C@H](O)CC(=O)[C@@H]1C/C=C\CCCC(=O)O`, for which the fold change was 1.07.

Take `CC(C)OC(=O)CCC/C=C\C[C@@H]1[C@@H](/C=C/C(F)(F)COc2ccccc2)[C@H](O)C[C@@H]1O`: the fold change worked out at 0.899.

Take `CCCCCCCC/C=C\CCCCCCCC(=O)N[C@@H](CO)C(=O)O`: the fold change is 1.73.

For `CCC(C)(C)C(=O)C(=O)N1CCCC[C@H]1C(=O)O[C@H](CCc1ccc(OC)c(OC)c1)c1cccc(N)c1`, the fold change stood at 0.49.

Take `O=C(O)CCC/C=C\C[C@@H]1[C@@H](/C=C/[C@@H](O)Cc2ccccc2)[C@H](O)C[C@@H]1O`: the fold change was found to be 1.42.

In the case of `CCCCCCCCCCCCCCCCCC(=O)NCCO`, the fold change came to 1.01.

As for `COC(=O)[C@H](Cc1ccccc1)NC(=O)/C=C/c1ccc(O)cc1`, the fold change amounted to 0.674.

Take `CCCCC[C@@](C)(O)/C=C/[C@@H]1[C@@H](C/C=C\CCCC(=O)OC)[C@@H](O)C[C@H]1O`: the fold change worked out at 1.07.

For `O=C(/C=C/c1cccc(C(=O)NO)c1)NO`, the fold change turned out to be 1.09.

Staying with this assay, now noted: A549 miR-34 inducible, Hoechst nuclei count, 48 h; measured here: total cells with miR-34 induction; stronger effect = lower value.
On to `CCCCCCCCCCCCCCCCCCCCCC(=O)NCCO`, for which the cell count was 6180.

Molecule `C[C@H](N)C(=O)CCCCCC(=O)O` had a cell count of 6090.

With `CCCCCCCCCCCC(=O)NC[C@]1(C)CCC[C@]2(C)c3ccc(C(C)C)cc3CC[C@@H]12`, the cell count stood at 6180.

Consider `CCCCCCCC/C=C\CCCCCCCC(=O)OCC(O)COP(=O)(O)O` (stereo not drawn), for which the cell count amounted to 5760.

`C/C=C/C[C@@H](C)[C@@H](O)[C@H]1C(=O)N[C@@H](CC)C(=O)N(C)CC(=O)N(C)[C@@H](CC(C)C)C(=O)N[C@@H](C(C)C)C(=O)N(C)[C@@H](CC(C)C)C(=O)N[C@@H](C)C(=O)NC(C)C(=O)N(C)[C@@H](CC(C)C)C(=O)N(C)[C@@H](CC(C)C)C(=O)N(C)[C@@H](C(C)C)C(=O)N1C` (stereo partly drawn) registered a cell count of 2270.

The molecule `NCc1cccc2ccncc12` came in with a cell count of 5270.

`CCCCC[C@](C)(O)/C=C/[C@H]1[C@H](O)CC(=O)[C@@H]1CCCCCCC(=O)O` displayed a cell count of 5750.

The molecule `O=C(O)CCCCCCC1C(=O)N(Cc2ccccc2)C(=O)N1NCC(O)C1CCCCC1` (stereo not drawn) yielded a cell count of 5360.

With `O=C1O/C(=C/Br)CC[C@@H]1c1cccc2ccccc12`, the cell count is 5530.

`O=C(O)CCC/C=C\C[C@@H]1[C@@H](/C=C/[C@H](O)CCc2ccccc2)[C@H](O)C[C@@H]1O` yielded a cell count of 5340.

In turn, `CCCCC/C=C\C/C=C\C/C=C\C/C=C\CCCC(=O)OCC` had a cell count of 5170.

`CCCCCCC(=O)SC[C@H](COP(=O)([O-])OCC[N+](C)(C)C)SC(=O)CCCCCC` registered a cell count of 5570.

For `CC(C)OC(=O)CCC/C=C\C[C@@H]1[C@@H](/C=C/[C@@H](O)CCc2ccccc2)[C@H](O)C[C@@H]1O`, the cell count was determined as 5640.

In turn, `CC[C@@H]1/C=C(\C)C[C@H](C)C[C@H](OC)[C@H]2O[C@@](O)(C(=O)C(=O)N3CCCC[C@H]3C(=O)O[C@H](/C(C)=C/[C@@H]3CC[C@@H](O)[C@H](OC)C3)[C@H](C)[C@@H](O)CC1=O)[C@H](C)C[C@@H]2OC` yielded a cell count of 3590.

Molecule `CCCCC[C@@H](O)/C=C/[C@H]1[C@H](O)CC(=O)[C@@H]1C/C=C\CCCC(=O)O` had a cell count of 6000.

With `CC(=O)OCOC(c1ccc2ccccc2c1)P(=O)(OCOC(C)=O)OCOC(C)=O` (stereo not drawn), the cell count was determined as 3180.

On to `CCCCC[C@H](O)/C=C/[C@H]1[C@H](O)CC(=O)[C@@H]1CC(=O)CCCCC(=O)O`, for which the cell count turned out to be 6410.

For `O=C(O)CCCCCC[C@@H]1[C@@H](CC[C@@H](O)CCc2cccc(C(F)(F)F)c2)[C@H](O)C[C@@H]1O`, the cell count was 6150.

Consider `CCCCCCCCCCCCCCCCOC[C@H](COP(=O)([O-])OCC[N+](C)(C)C)OC(=O)CCC`, for which the cell count stood at 5110.

In the case of `CCCCCCCCCCCCC/C=C/[C@@H](O)[C@H](CO)NC(=O)CCCCC`, the cell count amounted to 5840.

As for `CCCCC[C@H](O)/C=C/[C@@H]1[C@H](C/C=C\CCCC(=O)NCCO)[C@@H](O)C[C@H]1O`, the cell count was found to be 6440.

Take `CCCCCCCCCCCCCCCCCCCCCCCCC(=O)OC`: the cell count came to 6850.

For `CC#CCC(C)[C@H](O)/C=C/[C@@H]1[C@H]2C/C(=C\CCCC(=O)O)C[C@H]2C[C@H]1O` (stereo partly drawn), the cell count stood at 5570.

The molecule `CCCCC/C=C\C/C=C\C/C=C\CCCCCCC(=O)OC` showed a cell count of 6440.

`CCCCCCCCCCCCCCCCSC[C@H](COP(=O)([O-])OCC[N+](C)(C)C)NC(=O)CCCCCCCCCCCCCCC` gave a cell count of 6260.

In the case of `O=C(O)CCCCCC[C@H]1C(=O)NC(=O)N1CCC(O)C1CCCCC1` (stereo partly drawn), the cell count amounted to 6150.

Take `CCCC[C@H](C)C[C@H](O)/C=C/[C@H]1[C@H](O)CC(=O)[C@@H]1CCCCC(CC(=O)O)OC` (stereo partly drawn): the cell count came out at 5200.

Molecule `CC(C)CCC[C@@H](C)[C@H]1CC[C@H]2[C@@H]3CC(=O)[C@@]4(O)C[C@@H](O)CC[C@]4(C)[C@H]3CC[C@]12C` gave a cell count of 5340.

The molecule `CC(C)CCCC(C)NC(C)C` (stereo not drawn) returned a cell count of 8610.

`CCCCCCCC/C=C\CCCCCCCCCCCCCC(=O)N[C@@H](CO)[C@H](O)/C=C/CCCCCCCCCCCCC`: the cell count was 5810.

As to `CCCCC[C@@](C)(O)/C=C/[C@H]1[C@H](O)CC(=O)[C@@H]1C/C=C\CCCC(=O)O`, the cell count stood at 5770.

On to `CC(C)OC(=O)CCC/C=C\C[C@@H]1[C@@H](/C=C/C(F)(F)COc2ccccc2)[C@H](O)C[C@@H]1O`, for which the cell count was 5900.

In turn, `CCCCCCCC/C=C\CCCCCCCC(=O)N[C@@H](CO)C(=O)O` returned a cell count of 5230.

With `CCC(C)(C)C(=O)C(=O)N1CCCC[C@H]1C(=O)O[C@H](CCc1ccc(OC)c(OC)c1)c1cccc(N)c1`, the cell count worked out at 4270.

Molecule `O=C(O)CCC/C=C\C[C@@H]1[C@@H](/C=C/[C@@H](O)Cc2ccccc2)[C@H](O)C[C@@H]1O` yielded a cell count of 6070.

Regarding `CCCCCCCCCCCCCCCCCC(=O)NCCO`, the cell count turned out to be 6030.

`COC(=O)[C@H](Cc1ccccc1)NC(=O)/C=C/c1ccc(O)cc1`: the cell count was 6500.

Take `CCCCC[C@@](C)(O)/C=C/[C@@H]1[C@@H](C/C=C\CCCC(=O)OC)[C@@H](O)C[C@H]1O`: the cell count came to 5940.

In the case of `O=C(/C=C/c1cccc(C(=O)NO)c1)NO`, the cell count amounted to 4750.
